Sampled rows, rich in hits. Any-hit rate of the full collection: about 12%.
G9a inh: blocks human histone lysine methyltransferase G9a. Potency, µM (series often up to 102 µM), without a hit: top-dose activity, negative = inhibition, hits mostly inhibitors. AID 504332. G9a H3K9 monomethylation, AlphaScreen, 2 h. 350,000 tested, 8.8% active; also: % is scaled to controls: 0 for no effect and ±100 for the full control effect; nearly all actives have a fitted effect of over 75% in size
Target sequence (Q96KQ7 913-1193 limits assumed): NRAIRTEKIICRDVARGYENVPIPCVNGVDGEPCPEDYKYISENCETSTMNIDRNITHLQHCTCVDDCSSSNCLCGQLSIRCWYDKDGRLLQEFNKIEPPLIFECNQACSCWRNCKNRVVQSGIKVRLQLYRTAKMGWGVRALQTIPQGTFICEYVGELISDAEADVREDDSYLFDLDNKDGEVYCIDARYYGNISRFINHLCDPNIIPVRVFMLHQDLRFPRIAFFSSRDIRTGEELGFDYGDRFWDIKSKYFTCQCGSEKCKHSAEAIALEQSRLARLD
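Using a bead-based AlphaScreen, monomethylated H3K9 product from 2 h room-temperature reactions (G9a 20 nM, peptide 500 nM, SAM 20 uM) was detected with 0.5 ug/mL rabbit anti-H3K9me1 antibody.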
Sfp inh: blocks B. subtilis Sfp PPTase activity; Q9F4F7; Biochemical Sfp PPTase activity, qHTS; Potency, µM, inactives show largest response in the series, negative = inhibition, hits mostly inhibitors; 310,000 tested, 3.5% active;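 also: the enzyme is Sfp with the accession as filed and its product quenches rhodamine fluorescence; 0% = enzyme reaction without inhibitor and -100% = no enzyme wells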
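Step 1, compound plus 15 nM Sfp-PPTase, 15 min, room temperature. Step 2, add rhodamine-CoA (5 uM) and BHQ-2-YbbR (12.5 uM). Step 3, read 525/598 nm fluorescence at 0 and 30 min.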
HP1b binding inh: inhibitors of HP1-beta chromodomain binding to methylated histone tails. AID 540317. AlphaScreen HP1-beta / biotin-H3K9me3 peptide binding. Potency, µM (doses to about 114 µM), inactives show at the highest dose activity change, negative = inhibition, actives largely listed as inhibitors. P83916. 390,000 tested, 0.56% active; also: nearly all actives have a fitted effect of over 70% in size
Target sequence (P83916 whole entry, looked up): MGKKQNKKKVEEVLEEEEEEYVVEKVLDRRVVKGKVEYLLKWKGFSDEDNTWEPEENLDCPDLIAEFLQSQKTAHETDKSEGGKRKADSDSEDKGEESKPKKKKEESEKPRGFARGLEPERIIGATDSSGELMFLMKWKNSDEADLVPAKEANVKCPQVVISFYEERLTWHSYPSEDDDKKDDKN
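Compound inhibition of the preformed complex between 50 nM HP1-beta and 50 nM biotinylated H3K9me3 peptide was read by AlphaScreen. Buffer was PBS pH 7.4 with 0.01% Tween-20. Incubations ran 30 min at room temperature, with 10 ug/mL donor/acceptor beads.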
PLK1 PBD block: PLK1 (human) polo-box domain binding inhibition. P53350. Plk1 PBD binding of FITC phosphopeptide, fluorescence polarization. Potency, µM, for inactives: max response, negative = inhibition, usual class: inhibitors. 360,000 tested, 2.8% active; also: series mostly up to about 57 µM; % is scaled to controls: 0 for no effect and ±100 for the full control effect; nearly all actives have a fitted effect of over 65% in size
JMJD2A Tudor inh: blocks the human JMJD2A Tudor domain. 390,000 tested, 4.4% active. Potency, µM (highest dose often 114 µM), for the others: at the top dose activity change, negative = inhibition, most hits filed as inhibitors. O75164. AlphaScreen JMJD2A-Tudor / H3K4me3 peptide binding; also: % is scaled to controls: 0 for no effect and ±100 for the full control effect; nearly all actives have a fitted effect of over 50% in size
BAZ2B block: BAZ2B (human) inhibition; Potency, µM (doses to about 114 µM), for the others: top-dose activity change, negative = inhibition, most hits filed as inhibitors; 360,000 tested, 4.4% active; AlphaScreen BAZ2B-H3K14Ac peptide displacement; AID 504333; Q9UIF8; also: % is scaled to controls: 0 for no effect and ±100 for the full control effect; nearly all actives have a fitted effect of over 60% in size
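Protein-peptide AlphaScreen: BAZ2B 50 nM, b-H3K14Ac 50 nM, 1x PBS pH 7.4 + 0.01% Tween-20. Preincubation 30 min RT; cpd 30 min RT (top 110 uM); beads 20 min RT, light-protected.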
The depositor's hits bear a star; u = inconclusive; x = not tested or not shown; [ ] = dose if it differs, or a comment. Calls follow the shape of the dose curve; as a rule, active = well fitted curve in the direction sought with a large enough effect; inconclusive = small, poorly fitted or top-dose-only effect, or another doubt; inactive = no such curve, though single readings can be large; an effect the other way counts as inactive or inconclusive. Potency is read from the fitted curve at half-maximal effect.

SMILES	G9a inh	Sfp inh	HP1b binding inh	PLK1 PBD block	JMJD2A Tudor inh	BAZ2B block
COc1ccc(-c2nc(CS(=O)CC(=O)NCc3ccc(Cl)cc3)c(C)o2)cc1 (centres undefined)	39.8µM*	10.3%	6.2%	-26.4%	-26.4%	-28.9%
Cc1cccc(-c2sc(Nc3ccccc3)n[n+]2-c2ccc(F)cc2)c1	35.5µM*	15.8%	30.4%	-7.3%	-31.7%	-1.3%
CC(C)OC(=O)C1OC1(C)c1ccccc1 (centres undefined)	x	x	32.0%	-5.5%	6.8%	x
COc1cccc(/C=C/C(=O)OCC(=O)NCCC2=CCCCC2)c1	-1.9%	13.4%	21.0%	8.44µM*	8.91µM*	-28.5%
Cc1ccc(S(=O)(=O)CCC(=O)c2ccc(O)cc2O)cc1	39.8µM*	-11.3%	62.8%	u	-22.2%	9.4%
OC[C@@H]1CN(CCNc2ccccc2)C[C@H](n2cnc3c(NCc4ccncc4)ncnc32)O1	x	x	x	-11.9%	x	x
COc1cc(C2NC(=S)NC(C)=C2C(=O)Nc2cc(C)cc(C)c2)ccc1O (centres undefined)	u	11.2%	38.1%	-19.9%	-21.9%	-25.8%
O=C(/C=C/c1ccco1)Nc1nnc(-c2ccco2)s1	10.2%	6.1%	29.1%	-14.4%	-13.6%	2.5%
O=C1C(=Cc2ccc(Br)o2)C(=O)c2ccccc21	20µM*	56.2µM*	u	2.67µM*	7.94µM*	12.6µM*
CCOc1ccc2[nH]c(=O)c(CN(Cc3ccco3)Cc3nnnn3Cc3ccccc3)cc2c1	u	2.0%	22.1%	-6.5%	-19.6%	-26.5%
c1coc(-c2nnc3sc(Cc4cccs4)nn23)c1	u	-3.8%	u	26.7µM*	39.8µM*	50.1µM*
O=C(CSc1nc2c(cnn2-c2ccc(F)cc2)c(=O)[nH]1)Nc1ccc(Br)cc1	-28.5%[59 µM]	x	9.6%	x	u	-16.1%
Cc1ccc(OCCNc2cc(N3CCN(CCO)CC3)ccc2[N+](=O)[O-])cc1C	u	-28.4%	u	-20.4%	u	31.6µM*
Cc1noc(C)c1S(=O)(=O)NC(=O)C1(C)CCN1C(=O)C1(c2ccc(Cl)cc2)CCC1 (centres undefined)	x	x	x	0.1%	x	x
Cc1ccc(CNC(=O)c2ccccc2NC(=O)c2nsc3ccccc23)cc1	5.4%[59 µM]	x	20.7%[57 µM]	x	-6.8%	0.5%
CC(=O)N1CC(C)Oc2ccc(S(=O)(=O)NC(CC(=O)O)c3ccc(C)cc3C)cc21 (centres undefined)	79.4µM*	18.3%	22.5%[57 µM]	2.2%	1.6%	-2.0%
CCOc1ccc(C(c2nnnn2Cc2ccccc2)N2CCN(C(=O)c3ccco3)CC2)cc1 (centres undefined)	x	x	7.0%	-7.2%	-29.7%	x
Cc1ccc(-c2nc(N=Nc3ccc(O)cc3)n[nH]2)cc1	50.1µM*	4.8%	-27.6%	3.1%	u	u
Cc1c(NC(=O)c2cccs2)cccc1-c1nc2cc(Cl)ccc2o1	3.1%[59 µM]	x	11.4%	x	-20.2%	-22.0%
CCOc1ccc(NC(=O)C2CCN(S(=O)(=O)c3ccc4c(c3)CC(C)N4C(C)=O)CC2)cc1 (centres undefined)	24.0%[59 µM]	6.9%	44.4%	-6.6%	-6.1%	-9.2%
CCC(=O)Nc1nc(C)c(-c2csc(Nc3ccc(S(=O)(=O)Nc4cc(C)on4)cc3)n2)s1	50.1µM*	-17.1%	x	x	x	-4.6%
O=S(=O)(c1ccccc1)N1CCN(c2nc(-c3ccc(F)cc3)nc3cc(Cl)ccc23)CC1	x	x	64.8%	x	-11.0%	x
CC(=O)Nc1ccc(S(=O)(=O)NC(C)C(=O)NC(C)c2ccccc2)cc1 (centres undefined)	u	4.1%	38.6%	11.9µM*	-11.0%	-1.8%
Cc1nc(C)c(CCNC(=O)c2cccc(Cl)c2)s1	79.4µM*	-1.8%	17.8%	-9.6%	2.1%	10.2%
CN(/C=C/C(=C\C=[N+](C)c1ccccc1)OCCCS(=O)(=O)[O-])c1ccccc1	x	79.4µM*	8.1%	36.0%	-16.5%	15.4%
SMILES	G9a inh	Sfp inh	HP1b binding inh	PLK1 PBD block	JMJD2A Tudor inh	BAZ2B block
CCOc1ccccc1-c1nnc(SCC(=O)NC2CC3CCC2C3)n1CC (centres undefined)	44.7µM*	10.1%	36.7%	-10.0%	-12.0%	10.3%
Cc1ccc(C(=O)Nc2ccc(C(=O)N/N=C/c3c[nH]c4ccccc34)cc2)cc1	12.5%	13.4%	29.3%	5.5%	-11.4%	-11.6%
COc1ccc(Cc2nnc(SCC(=O)Nc3ccccc3C#N)o2)cc1	42.6%	7.5%	14.2%	-9.7%	-11.8%	-4.7%
COc1cc(-c2nnc(SC/C=C/c3ccccc3)n2N)cc(OC)c1OC	-2.1%[12.7 µM]	10.8%	11.9%	-3.0%	-2.1%	-3.4%
CCOc1cc(/C=N/Nc2nc(=O)[nH]nc2C)ccc1O	16.0%	70.8µM*	20.9%	-9.7%	u	-16.9%
Nc1ccc(N(CCO)CCO)cc1	11.2µM*	12.6µM*	u	u	8.91µM*	50.1µM*
CCc1ccccc1NC(=O)C(Cc1ccccc1)c1nn[nH]n1 (centres undefined)	1.9%[0.501 µM]	u	7.5%	-13.4%	-10.7%	-5.7%
Cc1cc(C(=O)N2CCN(C/C=C/c3ccccc3)CC2)no1	50.1µM*	-6.9%	22.7%	-4.8%	-1.3%	-4.0%
Cn1cnc(S(=O)(=O)N2CCC(C(=O)NCc3ccccc3Cl)CC2)c1	3.7%[59 µM]	x	46.0%	x	-3.0%	-1.0%
CN(CCc1ccccn1)S(=O)(=O)c1ccc(F)cc1	7.08µM*	-26.3%	28.2µM*	-5.8%	5.62µM*	44.7µM*
COc1ccc(-c2coc3cc(OC)cc(O)c3c2=O)cc1	7.3%[0.501 µM]	11.7%	19.5%	2.4%	2.7%	1.8%
Cc1cc(C)c(NC(=O)C(C)n2nnc3sc(-c4ccccc4)cc3c2=O)c(C)c1 (centres undefined)	10µM*	x	33.5%	x	u	u
COc1cccc(-n2c(=O)c3cc(OC)c(OC)cc3n(CC(=O)Nc3cc(C)[nH]n3)c2=O)c1	u	23.3%	33.6%	-13.8%	-18.1%	50.1µM*
O=C(CSc1ncn(-c2ccccc2)n1)Nc1nc2c(s1)CCCC2	-26.1%[12.7 µM]	u	u	u	50.1µM*	44.7µM*
COc1cccc(/C=C/c2nc(C#N)c(NC3CCCCC3)o2)c1	-19.3%[59 µM]	x	20.7%	x	2.5%	-14.1%
O=C(Cn1nnc2ccccc2c1=O)NCc1ccco1	u	9.7%	-0.7%	-5.5%	-24.5%	-32.1%
